Experiments:
Test in all cases: log2 ratio of Biotin-Ahx-Ub-VS probe labelling (fragment/DMSO); higher = less target engagement (more negative = stronger competition), active = hit call of the paper (q ≤ 0.05, log2 ratio ≤ -1)
Conditions in all cases: compound concentration: 200 uM; treatment time: 3 h
USP34 = USP34 (UniProt Q70CQ2)
Outline: (§1)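 HEK293T lysate (495 µg per sample, in Tris/CHAPS/IGEPAL buffer with protease inhibitors) was treated in triplicate with fragment at 200 µM or with DMSO for 3 h. It was then treated with Biotin-Ahx-Ub-VS (0.5 µM final) for 1 h. Labelled DUBs were NeutrAvidin-enriched, digested with LysC and trypsin, and run by diaPASEF LC-MS/MS. Spectronaut label-free quantities were global-median-normalised. Values are average log2 ratios fragment/DMSO by unpaired t-test, using proteins with ≥2 unique peptides.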

USP36 = target: T1, USP36 (UniProt Q9P275)
T1 sequence (whole entry): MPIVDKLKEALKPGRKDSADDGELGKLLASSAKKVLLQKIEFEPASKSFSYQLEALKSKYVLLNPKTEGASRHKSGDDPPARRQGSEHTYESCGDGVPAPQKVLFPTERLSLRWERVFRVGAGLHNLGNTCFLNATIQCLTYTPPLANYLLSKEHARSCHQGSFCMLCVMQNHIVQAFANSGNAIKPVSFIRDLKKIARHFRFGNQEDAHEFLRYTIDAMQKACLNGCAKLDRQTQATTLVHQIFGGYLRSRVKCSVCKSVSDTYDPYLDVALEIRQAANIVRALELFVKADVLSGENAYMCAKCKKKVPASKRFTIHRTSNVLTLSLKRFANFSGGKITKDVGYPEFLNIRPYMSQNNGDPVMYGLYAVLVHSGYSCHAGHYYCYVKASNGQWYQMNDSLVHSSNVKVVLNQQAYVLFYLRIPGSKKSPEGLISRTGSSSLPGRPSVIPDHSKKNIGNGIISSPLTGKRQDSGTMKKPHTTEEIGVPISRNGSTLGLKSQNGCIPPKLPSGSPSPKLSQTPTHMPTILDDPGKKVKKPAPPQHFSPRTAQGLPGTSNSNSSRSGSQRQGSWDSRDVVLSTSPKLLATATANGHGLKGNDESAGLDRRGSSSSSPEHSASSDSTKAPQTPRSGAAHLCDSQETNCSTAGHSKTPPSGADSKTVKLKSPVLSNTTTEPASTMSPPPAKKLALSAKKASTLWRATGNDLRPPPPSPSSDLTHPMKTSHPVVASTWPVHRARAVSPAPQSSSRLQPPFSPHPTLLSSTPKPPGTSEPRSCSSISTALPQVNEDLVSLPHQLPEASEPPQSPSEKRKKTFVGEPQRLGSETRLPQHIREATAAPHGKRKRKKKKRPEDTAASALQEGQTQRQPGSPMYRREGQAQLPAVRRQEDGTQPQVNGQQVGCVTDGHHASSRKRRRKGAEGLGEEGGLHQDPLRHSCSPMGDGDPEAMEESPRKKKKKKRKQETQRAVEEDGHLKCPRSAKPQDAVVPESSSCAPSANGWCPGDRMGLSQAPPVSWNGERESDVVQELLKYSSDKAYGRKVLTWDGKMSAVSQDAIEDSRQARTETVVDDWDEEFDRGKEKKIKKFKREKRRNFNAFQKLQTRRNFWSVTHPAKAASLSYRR
Outline: as §1

USP38 = target: T2, USP38 (UniProt Q8NB14)
T2 sequence (whole entry): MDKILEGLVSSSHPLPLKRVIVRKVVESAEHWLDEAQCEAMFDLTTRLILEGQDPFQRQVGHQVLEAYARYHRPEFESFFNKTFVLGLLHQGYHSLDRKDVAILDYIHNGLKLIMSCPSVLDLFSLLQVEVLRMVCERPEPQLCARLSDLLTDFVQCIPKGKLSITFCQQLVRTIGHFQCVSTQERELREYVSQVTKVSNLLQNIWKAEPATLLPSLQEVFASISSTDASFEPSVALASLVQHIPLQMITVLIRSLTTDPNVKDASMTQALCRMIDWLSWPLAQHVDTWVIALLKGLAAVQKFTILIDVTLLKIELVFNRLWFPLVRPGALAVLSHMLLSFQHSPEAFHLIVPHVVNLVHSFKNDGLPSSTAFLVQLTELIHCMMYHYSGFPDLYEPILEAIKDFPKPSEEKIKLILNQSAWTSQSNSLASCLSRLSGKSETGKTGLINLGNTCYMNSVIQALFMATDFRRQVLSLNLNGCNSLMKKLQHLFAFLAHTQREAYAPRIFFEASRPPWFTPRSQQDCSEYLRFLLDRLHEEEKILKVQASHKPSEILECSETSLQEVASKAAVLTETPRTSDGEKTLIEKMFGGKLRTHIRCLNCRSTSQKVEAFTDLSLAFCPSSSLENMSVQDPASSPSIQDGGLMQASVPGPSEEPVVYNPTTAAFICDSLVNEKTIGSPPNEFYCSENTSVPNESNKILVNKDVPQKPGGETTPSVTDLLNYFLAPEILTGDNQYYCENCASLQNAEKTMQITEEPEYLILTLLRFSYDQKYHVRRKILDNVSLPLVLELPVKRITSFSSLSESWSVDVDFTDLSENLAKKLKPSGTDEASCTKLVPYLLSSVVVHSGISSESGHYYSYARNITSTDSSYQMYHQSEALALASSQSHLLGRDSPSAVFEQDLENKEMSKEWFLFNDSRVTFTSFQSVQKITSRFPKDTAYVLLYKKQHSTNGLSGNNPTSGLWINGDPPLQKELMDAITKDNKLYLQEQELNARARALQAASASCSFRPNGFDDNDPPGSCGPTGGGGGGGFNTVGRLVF
Outline: as §1

USP39 = target: T3, USP39 (UniProt Q53GS9)
T3 sequence (whole entry): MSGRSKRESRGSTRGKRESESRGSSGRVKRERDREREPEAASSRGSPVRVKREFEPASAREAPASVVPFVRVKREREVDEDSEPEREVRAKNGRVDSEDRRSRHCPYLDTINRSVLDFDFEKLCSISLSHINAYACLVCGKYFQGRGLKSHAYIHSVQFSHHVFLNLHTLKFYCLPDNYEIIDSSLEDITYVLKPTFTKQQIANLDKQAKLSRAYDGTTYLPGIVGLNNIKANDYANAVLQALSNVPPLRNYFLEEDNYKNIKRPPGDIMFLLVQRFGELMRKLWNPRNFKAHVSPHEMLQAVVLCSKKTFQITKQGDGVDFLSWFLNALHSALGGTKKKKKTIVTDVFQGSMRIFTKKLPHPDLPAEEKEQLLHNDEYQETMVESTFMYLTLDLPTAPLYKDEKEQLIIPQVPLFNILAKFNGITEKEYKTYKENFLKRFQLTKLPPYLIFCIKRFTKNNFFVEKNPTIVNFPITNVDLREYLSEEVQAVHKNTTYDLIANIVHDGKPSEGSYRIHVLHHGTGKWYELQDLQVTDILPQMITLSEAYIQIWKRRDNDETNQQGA
Outline: as §1

USP4 = target: T4, USP4 (UniProt Q13107)
T4 sequence (whole entry): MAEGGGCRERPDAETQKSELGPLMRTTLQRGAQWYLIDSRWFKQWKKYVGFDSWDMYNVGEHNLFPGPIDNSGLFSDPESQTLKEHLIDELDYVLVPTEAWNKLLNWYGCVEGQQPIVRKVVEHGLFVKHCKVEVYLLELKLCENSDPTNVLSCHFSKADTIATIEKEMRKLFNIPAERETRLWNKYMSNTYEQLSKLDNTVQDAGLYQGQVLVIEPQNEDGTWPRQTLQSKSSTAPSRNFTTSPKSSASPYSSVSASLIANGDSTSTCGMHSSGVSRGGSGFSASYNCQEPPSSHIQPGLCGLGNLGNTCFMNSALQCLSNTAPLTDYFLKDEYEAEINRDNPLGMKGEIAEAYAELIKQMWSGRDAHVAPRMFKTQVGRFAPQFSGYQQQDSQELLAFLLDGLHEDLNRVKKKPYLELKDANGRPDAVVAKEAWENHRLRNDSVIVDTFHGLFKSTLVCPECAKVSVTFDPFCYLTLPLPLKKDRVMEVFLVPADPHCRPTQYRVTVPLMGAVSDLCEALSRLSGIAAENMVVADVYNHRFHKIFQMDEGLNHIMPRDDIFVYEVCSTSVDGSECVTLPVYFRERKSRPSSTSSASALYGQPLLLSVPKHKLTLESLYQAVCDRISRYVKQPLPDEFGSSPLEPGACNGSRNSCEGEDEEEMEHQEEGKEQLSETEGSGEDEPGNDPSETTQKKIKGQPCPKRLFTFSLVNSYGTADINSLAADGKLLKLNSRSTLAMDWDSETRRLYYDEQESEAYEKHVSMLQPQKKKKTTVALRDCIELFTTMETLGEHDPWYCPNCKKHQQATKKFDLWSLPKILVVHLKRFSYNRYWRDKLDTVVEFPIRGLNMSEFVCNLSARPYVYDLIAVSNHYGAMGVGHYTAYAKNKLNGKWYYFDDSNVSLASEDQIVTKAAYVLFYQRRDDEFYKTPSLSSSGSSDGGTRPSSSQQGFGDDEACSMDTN
Outline: as §1

Measured: log2 ratio of Biotin-Ahx-Ub-VS probe labelling

Chain of USP34 (Q70CQ2 whole entry, the tested form may be a part): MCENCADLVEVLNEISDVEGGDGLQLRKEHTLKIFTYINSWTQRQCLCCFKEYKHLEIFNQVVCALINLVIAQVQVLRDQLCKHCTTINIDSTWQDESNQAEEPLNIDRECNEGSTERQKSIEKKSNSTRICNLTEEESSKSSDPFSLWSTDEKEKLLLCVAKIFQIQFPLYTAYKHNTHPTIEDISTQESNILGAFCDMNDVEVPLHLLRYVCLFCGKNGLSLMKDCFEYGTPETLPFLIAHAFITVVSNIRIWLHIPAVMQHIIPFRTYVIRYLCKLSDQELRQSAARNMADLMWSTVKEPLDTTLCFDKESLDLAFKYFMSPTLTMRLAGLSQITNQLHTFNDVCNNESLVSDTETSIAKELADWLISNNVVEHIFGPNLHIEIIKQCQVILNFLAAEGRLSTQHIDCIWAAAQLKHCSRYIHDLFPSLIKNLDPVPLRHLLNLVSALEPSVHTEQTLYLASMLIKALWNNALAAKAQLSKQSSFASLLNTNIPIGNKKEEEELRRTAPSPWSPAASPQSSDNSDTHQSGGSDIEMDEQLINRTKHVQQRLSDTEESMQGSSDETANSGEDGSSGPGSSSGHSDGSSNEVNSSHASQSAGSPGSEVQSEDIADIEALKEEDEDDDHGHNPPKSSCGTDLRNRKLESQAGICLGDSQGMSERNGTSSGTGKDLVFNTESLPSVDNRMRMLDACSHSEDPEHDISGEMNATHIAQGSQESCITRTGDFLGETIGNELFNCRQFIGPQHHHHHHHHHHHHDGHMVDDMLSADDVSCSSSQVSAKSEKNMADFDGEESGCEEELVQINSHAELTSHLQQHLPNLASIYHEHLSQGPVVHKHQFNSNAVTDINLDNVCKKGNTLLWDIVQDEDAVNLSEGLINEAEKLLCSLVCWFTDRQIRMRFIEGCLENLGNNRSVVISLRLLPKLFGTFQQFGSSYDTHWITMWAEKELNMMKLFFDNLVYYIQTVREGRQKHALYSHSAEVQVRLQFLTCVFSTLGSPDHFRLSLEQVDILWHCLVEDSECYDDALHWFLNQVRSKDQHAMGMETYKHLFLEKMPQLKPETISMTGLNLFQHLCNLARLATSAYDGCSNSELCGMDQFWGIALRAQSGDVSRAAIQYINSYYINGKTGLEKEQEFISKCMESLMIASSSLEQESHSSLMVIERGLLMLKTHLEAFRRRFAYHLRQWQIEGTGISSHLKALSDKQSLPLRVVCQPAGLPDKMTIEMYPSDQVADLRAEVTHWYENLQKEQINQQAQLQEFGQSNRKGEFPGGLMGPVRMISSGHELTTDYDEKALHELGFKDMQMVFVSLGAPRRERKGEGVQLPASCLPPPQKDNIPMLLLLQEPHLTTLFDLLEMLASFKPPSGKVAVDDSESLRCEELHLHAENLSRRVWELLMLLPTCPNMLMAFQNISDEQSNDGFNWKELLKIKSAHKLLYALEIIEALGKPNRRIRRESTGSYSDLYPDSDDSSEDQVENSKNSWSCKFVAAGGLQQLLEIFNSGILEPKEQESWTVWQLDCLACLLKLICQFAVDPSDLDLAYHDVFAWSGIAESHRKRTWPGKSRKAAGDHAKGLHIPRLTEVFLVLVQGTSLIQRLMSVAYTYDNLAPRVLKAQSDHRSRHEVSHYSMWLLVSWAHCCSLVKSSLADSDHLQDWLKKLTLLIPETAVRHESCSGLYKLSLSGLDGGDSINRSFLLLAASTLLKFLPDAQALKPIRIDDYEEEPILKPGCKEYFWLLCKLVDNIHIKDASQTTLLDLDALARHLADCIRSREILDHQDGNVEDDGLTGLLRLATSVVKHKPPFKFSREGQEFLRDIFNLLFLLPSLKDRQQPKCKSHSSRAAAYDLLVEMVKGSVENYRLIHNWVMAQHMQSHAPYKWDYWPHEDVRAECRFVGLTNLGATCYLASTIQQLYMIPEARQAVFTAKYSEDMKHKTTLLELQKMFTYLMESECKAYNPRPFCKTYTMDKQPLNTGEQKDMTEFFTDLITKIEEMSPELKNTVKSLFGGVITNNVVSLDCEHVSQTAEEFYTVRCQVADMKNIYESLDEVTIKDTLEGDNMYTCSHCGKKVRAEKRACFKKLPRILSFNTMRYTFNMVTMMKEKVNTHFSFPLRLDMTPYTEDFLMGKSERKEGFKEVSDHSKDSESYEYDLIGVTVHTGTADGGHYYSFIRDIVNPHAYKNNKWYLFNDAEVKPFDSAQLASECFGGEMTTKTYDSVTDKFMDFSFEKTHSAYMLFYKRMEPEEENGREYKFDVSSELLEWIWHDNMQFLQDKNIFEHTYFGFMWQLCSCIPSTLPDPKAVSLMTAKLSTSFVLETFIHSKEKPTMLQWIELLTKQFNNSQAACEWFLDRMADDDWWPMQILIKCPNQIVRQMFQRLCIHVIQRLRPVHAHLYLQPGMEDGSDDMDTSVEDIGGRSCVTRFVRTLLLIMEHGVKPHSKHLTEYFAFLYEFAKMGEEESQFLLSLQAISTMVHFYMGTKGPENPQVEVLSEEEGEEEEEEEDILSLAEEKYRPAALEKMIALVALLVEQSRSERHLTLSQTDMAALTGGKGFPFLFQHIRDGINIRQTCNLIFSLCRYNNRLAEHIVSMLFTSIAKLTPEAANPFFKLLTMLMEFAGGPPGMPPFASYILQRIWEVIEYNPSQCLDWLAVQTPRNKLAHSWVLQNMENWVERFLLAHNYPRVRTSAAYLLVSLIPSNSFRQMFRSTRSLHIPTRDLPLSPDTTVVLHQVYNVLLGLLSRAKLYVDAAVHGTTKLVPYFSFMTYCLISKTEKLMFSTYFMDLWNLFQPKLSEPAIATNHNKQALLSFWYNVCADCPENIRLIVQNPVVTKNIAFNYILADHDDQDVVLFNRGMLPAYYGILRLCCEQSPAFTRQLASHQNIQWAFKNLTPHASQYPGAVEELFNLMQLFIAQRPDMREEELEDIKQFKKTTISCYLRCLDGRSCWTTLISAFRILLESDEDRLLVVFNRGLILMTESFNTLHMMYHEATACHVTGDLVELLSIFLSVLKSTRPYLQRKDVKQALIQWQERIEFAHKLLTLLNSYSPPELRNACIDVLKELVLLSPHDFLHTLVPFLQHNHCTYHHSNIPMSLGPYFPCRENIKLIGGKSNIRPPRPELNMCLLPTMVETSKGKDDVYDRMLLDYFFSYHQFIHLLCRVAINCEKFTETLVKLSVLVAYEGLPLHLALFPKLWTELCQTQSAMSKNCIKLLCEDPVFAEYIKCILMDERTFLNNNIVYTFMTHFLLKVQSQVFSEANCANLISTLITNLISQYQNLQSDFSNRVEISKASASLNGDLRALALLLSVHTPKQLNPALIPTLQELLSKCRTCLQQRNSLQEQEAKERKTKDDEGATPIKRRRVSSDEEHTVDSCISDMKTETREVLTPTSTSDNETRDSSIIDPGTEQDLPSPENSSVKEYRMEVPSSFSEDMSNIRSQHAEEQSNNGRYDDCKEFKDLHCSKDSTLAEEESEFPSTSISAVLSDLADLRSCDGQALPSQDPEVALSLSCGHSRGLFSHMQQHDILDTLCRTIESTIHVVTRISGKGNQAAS

COc1ccc(Cl)cc1NC(=O)CCl
inactive: USP34 -0.301 | USP36 -0.44 | USP38 -0.283 | USP39 0.264 | USP4 -0.469

Source: the supplement of paper PMC11732987, “Enantioselective OTUD7B fragment discovery through chemoproteomics screening and high-throughput optimisation” (Communications Chemistry, 2025)
